Experimental data taken from PubChem BioAssay (NCATS).
Records with an inconclusive call do not appear. Unmarked numbers belong to inactive results. Activity calls are given as the source filed them. Calls follow the shape of the dose curve; as a rule, active = well fitted cell-killing curve with a large enough effect; inconclusive = small, poorly fitted or top-dose-only effect; inactive = no such curve, though single readings can be large or run the other way.

Test: qHTS of pediatric cancer cell lines to identify multiple opportunities for drug repurposing: Primary screen for SK-N-SH cells (AID 1347098); also: nearly all actives have a fitted effect of over 65% in size;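 as to activity change, negative = cytotoxic: DMSO served as neutral control and bortezomib at 2.3 µM as positive control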
Conditions: SK-N-SH viability, CellTiter-Glo luminescence, 48 h; series mostly up to 57 µM; activity change, negative = cytotoxic: at the top concentration
Summary of the method: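 Cells (500-1,000/well) rested 5 h, then received compounds for 48 h; metabolically active cells were measured by CellTiter-Glo luminescence. Final concentrations spanned up to 46 µM (MIPE, 11-point) or 0.59 nM-46 µM (NPC, 8-point) in primary screens, 11-point in follow-ups.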
% is scaled to controls: 0 for no effect and ±100 for the full control effect; potency is read from the fitted curve at half-maximal effect.

Row | SMILES | activity change, negative = cytotoxic | Potency
1 | CC(C)NCC(O)c1ccc(N)c(C#N)c1 (stereo not given) | -7.69% | 
2 | CC(C)[N+](C)(CCC(C(N)=O)(c1ccccc1)c1ccccc1)C(C)C | -1.51% | 
3 | CCN(CC)C(C)C(=O)c1ccccc1 (stereo not given) | -3.84% | 
4 | CCC1(c2ccccc2)CCC(=O)NC1=O (stereo not given) | 14.8% | 
5 | O=C(O)c1nn(Cc2ccc(Cl)cc2Cl)c2ccccc12 |  | inactive
6 | CCOC(=O)c1ncn2c1CN(C)C(=O)c1c(I)cccc1-2 | 3.13% | 
7 | CNC(=O)Oc1cccc2ccccc12 | -18.9% | 
8 | COc1ccc(C(=O)N2CCCC2=O)cc1 | -4.09% | 
9 | C[C@]12C=CC(=O)C=C1CC[C@@H]1[C@@H]2CC[C@@]2(C)[C@H]1CC[C@]2(C)O | -12.7% | 
10 | C=CC[C@]1(O)CC[C@H]2[C@@H]3CCC4=CC(=O)CCC4=C3C=C[C@@]21C | -15.4% | 
11 | OC(O)C(Cl)(Cl)Cl | -2.46% | 
12 | CN(C)CCc1c[nH]c2cccc(O)c12 |  | 35 µM (active)
13 | c1cc2c(c(N3CCNCC3)c1)OCCO2 | 4.02% | 
14 | CC(Cc1ccc2c(c1)OCO2)NO (stereo not given) | -20.5% [at 115 µM] | 
15 | CN1C(=O)CN=C(c2ccccc2)c2cc([N+](=O)[O-])ccc21 | -4.6% | 
16 | CC1N=C(N)OC1c1ccccc1 (stereo not given) | -2.92% [at 115 µM] | 
17 | CC1=C2[C@H]3OC(=O)[C@@H](C)[C@@H]3CC[C@@]2(C)C=CC1=O | -5.4% | 
18 | Cc1ncc2n1-c1ccc(Cl)cc1C(c1ccccc1F)=NC2 | -25.8% | 
19 | CCCCCCCCCCCC[N+](C)(C)CCOc1ccccc1 |  | 13.7 µM (active)
20 | CN1C(=O)CN=C(c2ccccc2)c2cc(Cl)ccc21 | -25.9% | 

Row | SMILES | activity change, negative = cytotoxic | Potency
21 | COC(=O)C1=CCCN(C)C1 |  | inactive
22 | CC(C)=CCN1CC[C@@]2(C)c3cc(O)ccc3C[C@@H]1[C@@H]2C | -26.2% [at 115 µM] | 
23 | CNC(=O)NC(O)C(Cl)(Cl)Cl (stereo not given) | 5.44% | 
24 | CC(C)(O)C(Cl)(Cl)Cl | 8.65% | 
25 | C[C@]12Cc3nonc3C[C@@H]1CC[C@@H]1[C@@H]2CC[C@@]2(C)[C@H]1CC[C@]2(C)O | -9.71% | 
26 | CCCCC1C(=O)NC(=O)N(C2CCCCC2)C1=O (stereo not given) | -10.1% | 
27 | CCCN(CCC)CCc1c[nH]c2ccccc12 | -11.9% [at 115 µM] | 
28 | Oc1c(Br)cc(Br)cc1Br | -5.53% | 
29 | ClCCCN1CCN(c2cccc(Cl)c2)CC1 | -1.26% | 
30 | COc1cc(CC#N)cc(OC)c1OC | -7.53% | 
31 | CNC(C)Cc1ccc2c(c1)OCO2 (stereo not given) | -6.46% [at 115 µM] | 
32 | COc1ccc(CN2CCNCC2)c(OC)c1OC | -6.49% | 
33 | OC(c1ccccc1)(c1ccccc1)C1CCNCC1 | -23% | 
34 | CCOC(=O)NC(C)(C)Cc1ccc(Cl)cc1 | -3.94% | 
35 | Cc1ccc(N=CN(C)C=Nc2ccc(C)cc2C)c(C)c1 | -4.87% | 
36 | C[N+](C)(C)CCOC(=O)C(O)(c1ccccc1)c1ccccc1 | 2.11% | 
37 | O=C(N[C@H]1N=C(c2ccccc2F)c2cccc3c2N(CC3)C1=O)c1cc2ccccc2[nH]1 | -20.4% | 
38 | CCOC(=O)C(c1c(O)c2ccccc2oc1=O)c1c(O)c2ccccc2oc1=O | 0.786% | 
39 | CC1Sc2c(C(=O)O)c(=O)c3cc(F)c(N4CCNCC4)cc3n21 (stereo not given) | 3.37% | 
40 | CC[C@H]1C[C@@H]2C[C@H]3c4[nH]c5ccc(OC)cc5c4CCN(C2)[C@@H]13 |  | 30.9 µM (active)
